Compound activity (PubChem)
HCV inh – qHTS Assay for Inhibitors of Hepatitis C Virus (HCV). 3.4% of 340,000 active. Huh7.5.1 HCVcc-Cre infection, luciferase reporter, 44 h. Potency, µM (doses to about 41.8 µM), for the others: at the highest dose activity change, negative = inhibition, most hits filed as inhibitors; note: potency is the fitted concentration of half-maximal effect
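Luciferase read-out (15 sec integration) after a 15 min room-temperature substrate step quantifies HCVcc-Cre infection. Cells, 1,000 per well, had compound added 4 h post-plating, then virus at ~0.5 moi, and were cultured 44 h.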
Pf growth 96h – Primary qHTS for delayed death inhibitors of the malarial parasite plastid, 96 hour incubation. P. falciparum luciferase reporter growth, 96 h. Potency, µM (doses to about 28.7 µM), for the others: top-dose activity change, negative = inhibition, actives largely listed as inhibitors. 6.9% of 320,000 active; note: potency is the fitted concentration of half-maximal effect
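Erythrocytes infected with luciferase-expressing P. falciparum were dispensed at 2% hematocrit and 0.05% parasitemia (final), then incubated with compounds 96 hours at 37 C in 5% CO2. Luminescence after detection reagent addition reported growth.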
HCMV inh – qHTS Assay for inhibitors of the human cytomegalovirus (HCMV); HFF cells, HCMV-luciferase reporter, 72 h; active compounds read low; activity change, negative = inhibition, % at 57.5 µM; 4.5% of 410,000 active; AID 1259415, 2018; in the data active = activity change below about -60%; inconclusive = no clear call, values can overlap the other calls; inactive = above about -39%
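Two compound doses tested in HFFs infected with HCMV-luciferase, MOI 1 PFU/cell, 72 h at 37C. Lysate luminescence read with OneGlo; data normalized against buffer-only and 10uM Salinomycin inhibitor controls.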
Lassa entry inh – qHTS for Inhibitors of binding or entry into cells for Lassa Virus; Lassa virus pseudotype entry inhibition, cell reporter; Potency, µM (series often up to 37.9 µM), without a hit: top-dose activity change, negative = inhibition, hits mostly inhibitors; 1.2% of 300,000 active; AID 540256, 2011; calls by dose curve; tested in HEK293 cells; note: potency is the fitted concentration of half-maximal effect; nearly all actives have a fitted effect of over 50% in size
Pf growth 48h – Primary qHTS for delayed death inhibitors of the malarial parasite plastid, 48 hour incubation; Potency, µM (doses to about 28.7 µM), for the others: top-dose activity change, negative = inhibition, actives largely listed as inhibitors; AID 504832, 2011; 5.9% of 310,000 active; P. falciparum luciferase growth in erythrocytes, 48 h; note: potency is the fitted concentration of half-maximal effect
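Growth was read as firefly luciferase luminescence after a 48 h, 37 C, 5% CO2 exposure of compounds to reporter-bearing P. falciparum cultures (0.1% parasitemia, 2% hematocrit final) in Albumax-supplemented RPMI 1640.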
MARV entry inh – qHTS for inhibitors of binding or entry into cells for Marburg Virus | Marburg virus pseudotyped entry inhibition, cell reporter | Potency, µM (titrated, usually from 37.8 µM), for inactives: top-dose activity change, negative = inhibition, hits mostly inhibitors | 1.8% of 300,000 active | AID 540276, 2011; calls by dose curve; tested in HEK293 cells; note: potency is the fitted concentration of half-maximal effect
An asterisk follows results filed as active; [ ] = remark or other dose. A selection: hits, their analogues and other compounds. The true share with any hit is near 14%. Unless noted, calls come from the whole dose curve; as a rule, active = well fitted inhibition curve with a large enough effect; inconclusive = small, poorly fitted or top-dose-only effect, or another doubt; inactive = no such curve, though single readings can be large or run the other way. % is set by controls: 0 for no effect and ±100 for the full control effect.

Screening CCN1C(=O)[C@H]2[C@@H](c3ccc(-c4cc(C(C)=O)cs4)cc3)N[C@@](Cc3ccccc3)(C(=O)OC)[C@H]2C1=O returned HCV inh -8.5% and HCMV inh 21.4.
NCC(c1ccccc1Cl)c1c[nH]c2ccccc12 (stereo not given) was read as HCV inh -24.7%, Pf growth 96h inconclusive, HCMV inh 142.5, Lassa entry inh -14.6%[46.1 µM], Pf growth 48h 9.28µM* and MARV entry inh inconclusive.
Cc1ccnc(NS(=O)(=O)c2ccc(NC(=O)c3cc(=O)c4ccc(C)c(C)c4o3)cc2)n1 was read as HCMV inh 5.8, Lassa entry inh -0.3%[46.1 µM] and MARV entry inh -5.0%[46.1 µM].
`Cc1ccc2cccc(S(=O)(=O)N3CCCc4ccccc43)c2n1` gave HCV inh inconclusive, Pf growth 96h 0.1%, HCMV inh -65.0* and Pf growth 48h -23.8%.
NC(=O)Cn1c(S(=O)(=O)Cc2ccccc2)nc2ccccc21 was read as HCV inh 9.4%, HCMV inh -23.0, Lassa entry inh -14.4% and MARV entry inh 4.7%.
For CS(=O)(=O)N(CC(=O)NCCc1ccccc1)c1cc(C(F)(F)F)ccc1Cl the results were HCMV inh 5.1, Lassa entry inh -11.3%[46.1 µM] and MARV entry inh -1.9%[46.1 µM].
O=C1CC(=Nc2ccc([N+](=O)[O-])cc2)NN1c1c(Cl)cc(Cl)cc1Cl was read as HCMV inh -3.5.
`COc1cc2c(cc1OC)C(c1cc(Br)ccc1F)N(C(=O)CCl)CC2` (stereo not given) gave HCV inh inconclusive, Pf growth 96h inconclusive, HCMV inh -92.8*, Pf growth 48h 8.28µM* and MARV entry inh -4.2%.
`CNC(=O)C1CCC(Cn2c(=O)[nH]c3ccsc3c2=O)CC1` (stereo not given) gave HCMV inh 19.5 and Lassa entry inh 3.1%[46.1 µM].
Screening CCOc1cc(CNCCCN2CCOCC2)cc(Cl)c1OCC(=O)NC(C)(C)C returned HCV inh 11.2µM*, Pf growth 96h 224.9%, HCMV inh 1.2, Lassa entry inh inconclusive, Pf growth 48h inconclusive and MARV entry inh inconclusive.
Screening O=C(CNCc1cccs1)Nc1ccc(OC(F)(F)F)cc1 returned HCV inh 30.9%, Pf growth 96h 10.4µM*, HCMV inh 3.4, Lassa entry inh -1.3%, Pf growth 48h 22.4% and MARV entry inh inconclusive.
CC(/C=C/c1ccco1)=N\NC(=O)CNc1cccc(C)c1 was read as HCV inh 19.9%, Pf growth 96h 7.5%, HCMV inh -60.7* and Pf growth 48h inconclusive.
For COc1ccc(-c2nc3cc(C(C)C)ccc3o2)cc1NC(=O)c1ccc(C)c(Cl)c1 the results were HCMV inh 10.5, Lassa entry inh 25.6%[46.1 µM] and MARV entry inh inconclusive.
C[C@@H]1CN([C@@H](C)CO)C(=O)CCCn2nncc2CO[C@@H]1CN(C)C(=O)C1CCCCC1 was read as HCMV inh 16.7.
Screening S=C(NCc1cccnc1)Nc1cc(Cl)cc(Cl)c1 returned HCV inh 7.1%, Pf growth 96h inconclusive, HCMV inh -8.9 and Pf growth 48h 2.94µM*.
`O=C(CCCn1c(=S)[nH]c2cc3c(cc2c1=O)OCO3)N1CCN(c2ccccc2)CC1` gave HCV inh inconclusive, Pf growth 96h 13.1µM*, HCMV inh -9.9, Lassa entry inh -11.3%, Pf growth 48h -16.1% and MARV entry inh 8.7%.
`CCCCN1CC(c2nc3ccccc3n2CCCCOc2ccccc2C)CC1=O` (stereo not given) gave HCMV inh -68.4*, Lassa entry inh 2.4%[46.1 µM] and MARV entry inh inconclusive.
For CCOC(=O)C1CCN(c2nc3c(C)cccn3c(=O)c2/C=C(\C#N)S(=O)(=O)c2ccccc2)CC1 the results were HCV inh -19.8%, Pf growth 96h inconclusive, HCMV inh 3.7, Lassa entry inh -22.2%, Pf growth 48h 9.28µM* and MARV entry inh inconclusive.
For COC(=O)c1cc2c(c3c4ccccc4n(S(=O)(=O)c4ccc(OC)cc4)c13)C(=O)N(Cc1ccc(C(F)(F)F)cc1)C2 the results were HCMV inh 74.2.
O=C(NC1CC1)c1ccc2c(c1)C1C3CCC(C3)C1C(c1ccccc1)N2 (stereo not given) was read as HCV inh -5.5%, Pf growth 96h 7.38µM*, HCMV inh -25.0, Lassa entry inh inconclusive, Pf growth 48h 9.28µM* and MARV entry inh 6.3%.
For O=C(c1ccc2c(c1)CCCC2)N1CCN(c2nc3ccc(F)cc3s2)CC1 the results were HCMV inh -15.1 and Lassa entry inh 17.8%[46.1 µM].
For O=C(Nc1sc(-c2ccccc2)cc1C(=O)O)c1ccccc1 the results were HCV inh 4.7%, Pf growth 96h 257.6%, HCMV inh 8.2 and Pf growth 48h 45.2%.
For C=CCSc1nnc(NC(=O)c2nc(SCC)ncc2Cl)s1 the results were HCV inh 18.2%, Pf growth 96h inconclusive, HCMV inh -28.4, Lassa entry inh 0.4% and MARV entry inh 2.5%.
For Cc1ccc(C(=O)C(C)Oc2cccc(NC(=O)c3ccco3)c2)cc1 (stereo not given) the results were HCV inh -19.1%, Pf growth 96h -1.6%, HCMV inh -29.1, Lassa entry inh inconclusive, Pf growth 48h 2.94µM* and MARV entry inh -18.7%.
For O=C(OCC1CCCO1)c1ccc2c(c1)N(Cc1ccccc1Cl)C(=O)c1ccccc1S2(=O)=O (stereo not given) the results were HCMV inh -4.5 and Lassa entry inh 5.5%[46.1 µM].
`COc1cc2c(c(OC)c1OC)-c1ccc(O)cc1C(NC(C)=O)CC2` (stereo not given) gave HCV inh 6.4%, HCMV inh -94.9*, Lassa entry inh inconclusive and MARV entry inh inconclusive.
Screening CN(C)S(=O)(=O)c1ccc(Cl)c(NC(=O)CN2CCN(Cc3ccc4c(c3)OCO4)CC2)c1 returned HCV inh inconclusive, Pf growth 96h 0.0%, HCMV inh -60.4* and Pf growth 48h inconclusive.
Screening Cc1ccc(S(=O)(=O)N(C)c2ccc(C(=O)NCCc3ccccc3)cc2)cc1 returned Pf growth 96h 10.4µM*, HCMV inh 57.3, Lassa entry inh inconclusive, Pf growth 48h inconclusive and MARV entry inh inconclusive.
CCOC(=O)N1CCN(C(=O)C2CCN(C(=O)c3ccc(C(C)(C)C)cc3)CC2)CC1 was read as HCV inh 12.2%, Pf growth 96h -17.0%, HCMV inh -15.2, Lassa entry inh inconclusive, Pf growth 48h 9.28µM* and MARV entry inh -2.9%[46.1 µM].
